# Where “and” joins values, the source holds several entries; their conditions need not be identical. Identical values can stand only once. Results filed as inconclusive are left out. A call without a number means that no potency is given here. Some compounds were tested as several samples or in several runs, with calls that do not always agree. Calls of active or inactive are those of the source. The call rests on the fitted dose curve; in most records, active means well fitted curve in the direction sought with a large enough effect in the repeat runs; inconclusive means weak or mixed curves; inactive means no such curve, though single readings can be large; an effect the other way counts as inactive or inconclusive.
# Experiment: qHTS RealTime-Glo MT Cell Viability Assay in HepG2 cells - 40 hour (AID 1224870); further: nearly all actives have a fitted effect of over 50% in size
# Conditions: RealTime-Glo luminescence; series mostly up to 76.8 µM
# Summary of the method: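 HepG2 cells mixed with RealTime-Glo MT reagents (NanoLuc plus cell-permeant prosubstrate) were seeded at 600 cells/well, incubated 5 h at 37 C/5% CO2, then pinned with compounds in DMSO; nonlytic luminescence tracked viability during 40 h treatment.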
# Potency means the concentration at half of the fitted maximal effect.
row,Compound,Potency
1,Cc1ccc(-c2c(Cl)nc(C#N)n2S(=O)(=O)N(C)C)cc1,inactive
2,CCCN(CC1CC1)c1c([N+](=O)[O-])cc(C(F)(F)F)cc1[N+](=O)[O-],inactive
3,COc1cc(CC(C)N)cc2c1OCO2 (configuration not stated),inactive
4,O=C(O)CC(Cl)C(=O)O (configuration not stated),inactive
5,CCCN(CCCl)c1c([N+](=O)[O-])cc(C(F)(F)F)cc1[N+](=O)[O-],inactive
6,CCOP(=S)(OCC)SCn1nnc2ccccc2c1=O,inactive
7,CN1C(=O)C(O)N=C(c2ccccc2)c2cc(Cl)ccc21 (configuration not stated),inactive
8,CCN(C)N=O,inactive
9,C(=NC1CCCCC1)=NC1CCCCC1,12.4 µM (active) and 12.3 µM (active)
10,CC(C)O.CC(C)O.OCCN(CCO)CCO.OCCN(CCO)CCO.[Ti],inactive
11,O=Cc1ccc2c(c1)OCO2,inactive
12,CCOC(=O)CBr,inactive
13,Cc1ccccc1C(=O)Nc1cccc(OC(C)C)c1,inactive
14,IC(I)=C(I)I,0.347 µM (active)
15,O=C(Nc1ccccc1)Nc1ccnc(Cl)c1,inactive
16,Nc1ccc([N+](=O)[O-])cc1[N+](=O)[O-],inactive
17,O=C(O)C(F)(F)C(F)(F)C(F)(F)C(F)(F)C(F)(F)C(F)(F)C(F)(F)C(F)(F)C(F)(F)F,inactive
18,COC(=O)C(Br)CBr (configuration not stated),inactive

row,Compound,Potency
1,Clc1ccc(C2(Cn3cncn3)CC(Br)CO2)c(Cl)c1 (configuration not stated),inactive
2,[CH3][Sn]([CH3])([Cl])[Cl],inactive
3,O=[N+]([O-])c1ccccc1CCl,inactive
4,COC(=O)C(C)N(C(=O)Cc1ccccc1)c1c(C)cccc1C (configuration not stated),inactive
5,C=CC(=O)OCCCCO,inactive
6,CCOP(=O)(OCC)O/C(=C/Cl)c1ccc(Cl)cc1Cl,inactive
7,II,5.49 µM (active)
8,CCOP(=O)(OCC)Oc1ccc([N+](=O)[O-])cc1,inactive
9,C=CC(=O)OCC(C)O (configuration not stated),inactive
10,CN(C)c1ccc(N(C)C)cc1,inactive
11,CC(C)=CCOc1c2occc2cc2ccc(=O)oc12,inactive
12,c1ccc(CN2CCNCC2)cc1,inactive
13,O=C(CCl)c1ccc(Cl)cc1Cl,inactive and 16.9 µM (active)
14,COCCOCCO,inactive
15,C/C(=C\c1ccccc1)[N+](=O)[O-],21.9 µM (active)
16,CC1(C)[C@H](C=C(Cl)Cl)[C@@H]1C(=O)O[C@@H](C#N)c1cccc(Oc2ccccc2)c1,inactive
17,CCC(C)(NC(=O)c1cc(Cl)c(C)c(Cl)c1)C(=O)CCl (configuration not stated),49.3 µM (active)
18,CO/N=C(/C(=O)OC)c1ccccc1COc1ccccc1C,inactive

# Experiment: A CellTox Green Cytotoxicity Assay to monitor cytotoxicity in HEK293 cells - 40 hour (AID 1224871); further: nearly all actives have a fitted effect of over 45% in size
# Conditions: CellTox Green fluorescence; series mostly up to 76.8 µM
# Summary of the method: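 Cytotoxicity was tracked continuously in HEK293 cells by a DNA-binding dye excluded from viable cells. Compounds were transferred in DMSO 5 h after seeding; fluorescence was recorded at intervals up to 40 h.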
row,Compound,Potency
1,Cc1ccc(-c2c(Cl)nc(C#N)n2S(=O)(=O)N(C)C)cc1,inactive
2,CCCN(CC1CC1)c1c([N+](=O)[O-])cc(C(F)(F)F)cc1[N+](=O)[O-],inactive
3,COc1cc(CC(C)N)cc2c1OCO2 (configuration not stated),inactive
4,O=C(O)CC(Cl)C(=O)O (configuration not stated),inactive
5,CCCN(CCCl)c1c([N+](=O)[O-])cc(C(F)(F)F)cc1[N+](=O)[O-],inactive
6,CCOP(=S)(OCC)SCn1nnc2ccccc2c1=O,inactive
7,CN1C(=O)C(O)N=C(c2ccccc2)c2cc(Cl)ccc21 (configuration not stated),inactive
8,CCN(C)N=O,inactive
9,C(=NC1CCCCC1)=NC1CCCCC1,19.6 µM (active) and 21.9 µM (active)
10,CC(C)O.CC(C)O.OCCN(CCO)CCO.OCCN(CCO)CCO.[Ti],inactive
11,O=Cc1ccc2c(c1)OCO2,inactive
12,CCOC(=O)CBr,inactive
13,Cc1ccccc1C(=O)Nc1cccc(OC(C)C)c1,inactive
14,IC(I)=C(I)I,54.9 µM (active)
15,O=C(Nc1ccccc1)Nc1ccnc(Cl)c1,inactive
16,Nc1ccc([N+](=O)[O-])cc1[N+](=O)[O-],inactive
17,O=C(O)C(F)(F)C(F)(F)C(F)(F)C(F)(F)C(F)(F)C(F)(F)C(F)(F)C(F)(F)C(F)(F)F,inactive
18,COC(=O)C(Br)CBr (configuration not stated),inactive

row,Compound,Potency
1,Clc1ccc(C2(Cn3cncn3)CC(Br)CO2)c(Cl)c1 (configuration not stated),inactive
2,[CH3][Sn]([CH3])([Cl])[Cl],inactive
3,O=[N+]([O-])c1ccccc1CCl,inactive
4,COC(=O)C(C)N(C(=O)Cc1ccccc1)c1c(C)cccc1C (configuration not stated),inactive
5,C=CC(=O)OCCCCO,inactive
6,CCOP(=O)(OCC)O/C(=C/Cl)c1ccc(Cl)cc1Cl,inactive
7,II,38.9 µM (active)
8,CCOP(=O)(OCC)Oc1ccc([N+](=O)[O-])cc1,inactive
9,C=CC(=O)OCC(C)O (configuration not stated),inactive
10,CN(C)c1ccc(N(C)C)cc1,inactive
11,CC(C)=CCOc1c2occc2cc2ccc(=O)oc12,inactive
12,c1ccc(CN2CCNCC2)cc1,inactive
13,O=C(CCl)c1ccc(Cl)cc1Cl,8.49 µM (active)
14,COCCOCCO,inactive
15,C/C(=C\c1ccccc1)[N+](=O)[O-],9.77 µM (active)
16,CC1(C)[C@H](C=C(Cl)Cl)[C@@H]1C(=O)O[C@@H](C#N)c1cccc(Oc2ccccc2)c1,inactive
17,CCC(C)(NC(=O)c1cc(Cl)c(C)c(Cl)c1)C(=O)CCl (configuration not stated),43.9 µM (active)
18,CO/N=C(/C(=O)OC)c1ccccc1COc1ccccc1C,inactive
